# Cruzain noTriton = inhibitors of Trypanosoma cruzi cruzain without detergent; AID 1476; P25779; Potency, µM, for inactives: max response, negative = inhibition, usual class: inhibitors; purified cruzain, Z-FR-AMC fluorescence, no detergent; 200,000 compounds, 2.3% hits;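 also: plate controls were enzyme without inhibitor for no effect and buffer without enzyme for full effect; nearly all actives have a fitted effect of over 40% in size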
# Target sequence (P25779 123-467 limits assumed): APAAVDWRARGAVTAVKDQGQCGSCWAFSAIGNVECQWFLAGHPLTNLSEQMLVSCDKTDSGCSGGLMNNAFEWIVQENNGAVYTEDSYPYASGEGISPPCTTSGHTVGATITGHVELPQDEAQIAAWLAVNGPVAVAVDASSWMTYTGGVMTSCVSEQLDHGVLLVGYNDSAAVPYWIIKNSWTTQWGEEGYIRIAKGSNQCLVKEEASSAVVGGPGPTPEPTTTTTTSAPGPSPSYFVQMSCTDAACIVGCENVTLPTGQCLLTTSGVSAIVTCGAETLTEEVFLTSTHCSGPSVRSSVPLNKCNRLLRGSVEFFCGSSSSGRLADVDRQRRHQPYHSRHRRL
#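 Detergent-free condition (0.00005% Triton X-100) in acetate buffer pH 5.5 with DTT. 1.5 nM enzyme and compound were pre-mixed 15 min, then 2 uM Z-FR-AMC substrate added; reaction progress from fluorescence change between first and third reads (60 s).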
# Cruzain Triton = cruzain (T. cruzi) inhibition with detergent; AID 1478; purified cruzain, Z-FR-AMC fluorescence, 0.01% Triton; 200,000 compounds, 0.43% hits; Potency, µM, for the others: max response, negative = inhibition, hits mostly inhibitors;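 also: plate controls were neutral wells for no effect and buffer without enzyme for full effect; nearly all actives have a fitted effect of over 40% in size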
#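 Compounds were screened in titration against cruzain (1.5 nM) with 0.01% Triton X-100 to counter colloidal aggregation. Activity was the AMC fluorescence increase over 60 s after adding 2 uM Z-FR-AMC at pH 5.5.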
# An asterisk follows results filed as active; ? = inconclusive. An excerpt weighted towards active compounds, which were near 2.4% of everything screened. Calls follow the shape of the dose curve; as a rule, active = well fitted curve in the direction sought with a large enough effect; inconclusive = small, poorly fitted or top-dose-only effect, or another doubt; inactive = no such curve, though single readings can be large; an effect the other way counts as inactive or inconclusive. Potency is read from the fitted curve at half-maximal effect.
SMILES,Cruzain noTriton,Cruzain Triton
CCOC(=O)c1c(O)c2c(n(Cc3ccco3)c1=O)CCCC2,4.5%,-0.3%
Cc1c(C(=O)N(Cc2cccc(F)c2)C2CCS(=O)(=O)C2)oc2cc(Br)ccc12 (stereo not drawn),17.7%,-7.7%
O=C(O)c1cc2c(ccc3ccccc32)oc1=O,10µM*,?
COC(=O)c1ccccc1NC(=O)c1ccc(-c2ccc(Br)cc2)o1,7.94µM*,-12.9%
O=C(CCC1N=C2c3ccccc3N=C(SCc3cccc(Cl)c3)N2C1=O)NCc1cccs1 (stereo not drawn),7.8%,-1.4%
COc1ccc(Cl)cc1NC(=O)C(=O)N/N=C/c1cc(C)n(-c2ccc(C)cc2)c1C,12.6µM*,-8.9%
Cc1cccc(-n2ccnc2SCC(=O)Nc2nnc(C)s2)c1,3.5%,4.7%
COc1ccc(/C=N/NC(=O)c2nc(Cl)c(Cl)c(N)c2Cl)cc1COc1ccccc1F,-8.4%,-0.3%
Cc1ccn2cc(-c3ccc(C)c(NS(=O)(=O)c4ccc(Cl)cc4)c3)nc2c1,?,-7.7%
Cc1ccccc1Nc1nc(-c2sc(NC(=O)c3ccc([N+](=O)[O-])cc3)nc2C)cs1,10µM*,6.4%
COc1cccc(N2C(=O)C(CC(=O)Nc3ccc(Cl)cc3)N(Cc3ccc4c(c3)OCO4)C2=O)c1 (stereo not drawn),2.4%,-3.8%
COCOc1cc(OC)ccc1C(=O)/C=C/c1cccc(C(F)(F)F)c1,1.3%,-1.3%
O=C1OCCN1C(=O)[C@H]1[C@H](c2ccc([N+](=O)[O-])cc2)C(c2cccc(Cl)c2)=NN1c1ccc(Br)cc1,3.55µM*,0.6%
CC(C(=O)N(C)C)N(C#N)c1nc(N(C)C)nc(N(C)C)n1 (stereo not drawn),-12.9%,2.2%
CCCCN(CC)CCCNC(=O)c1cn(CC)c2ccc(S(=O)(=O)N3CCOCC3)cc2c1=O,-10.5%,-5.1%
COc1ccc2c(c1)c1nnc(SC)nc1n2C,-1.3%,-4.6%
c1ccc2nc3ccccc3nc2c1,-20.2%,-2.2%
O=C(c1ccc2nc(-c3ccco3)c(-c3ccco3)nc2c1)N1CCN(c2ncccn2)CC1,?,25.1µM*
COc1ccc2nc(NC(=O)C3CCCN(S(=O)(=O)c4cccs4)C3)sc2c1 (stereo not drawn),25.1µM*,-2.0%
Oc1nc(Nc2cccc(Cl)c2)sc1/C=C1\C=Nc2ccccc21,?,-3.2%
CC1=Nc2cc(C(=O)NCCc3ccc(Cl)cc3)ccc2Sc2ccc(C)cc21,10µM*,-2.0%
COc1cccc(NC(=O)CSc2nc3c([nH]c4ccccc43)c(=O)n2-c2ccccc2)c1,?,-5.6%
Cc1ccc(-c2nnc3ccccc3c2C(=O)Nc2ccc(C)c(F)c2)cc1,-17.1%,1.3%
O=S(=O)(c1ccc2[nH]c3c(c2c1)CCCCC3)N1CCN(c2cccc(Cl)c2)CC1,7.94µM*,-0.9%
COc1ccc(NC(=O)Cn2c(=O)oc3cc(S(=O)(=O)NC4CCCC4)ccc32)cc1OC,-3.6%,-1.1%
SMILES,Cruzain noTriton,Cruzain Triton
COc1ccc2c(c1[N+](=O)[O-])CCC/C2=N/OC(=O)c1cccc2ccccc12,20µM*,-2.2%
O=C(Nc1ncc(Cc2ccc(C(F)(F)F)cc2)s1)c1ccc(-c2cccc([N+](=O)[O-])c2)o1,12.6µM*,-2.5%
COc1ccc(NC(=O)CSc2ncc(-c3ccc(F)cc3)n2Cc2ccco2)cc1,25.2%,-8.8%
CC(C)c1ccc(NC(=O)CSC2=Nc3ccccc3C3=NC(CC(=O)NCc4cccs4)C(=O)N23)cc1 (stereo not drawn),?,-6.8%
Cc1ccc(-c2nnc3ccccc3c2C(=O)Nc2ccccc2F)cc1,25.1µM*,0.0%
O=[N+]([O-])c1cccc2ccc(/C=C/c3ccc(F)cc3)nc12,-9.7%,-5.9%
Cc1ccccc1NC(=O)CSc1cn(CC(=O)N2CCCCCC2)c2ccccc12,-16.2%,-2.2%
O=C(NCC(c1cccs1)S(=O)(=O)c1cccs1)c1ccccc1F (stereo not drawn),9.3%,-2.6%
Cn1c(=O)c(C(=O)c2ccccc2)nc2ccccc21,-7.5%,-2.1%
Cc1ccc(C(=O)Nc2ccc(OCc3ccccc3)cc2)cc1[N+](=O)[O-],12.6µM*,-1.7%
Cc1nn(-c2ccccc2)c(N2CCCC2)c1/C=C1\N=C(c2ccc(F)cc2)OC1=O,0.316µM*,0.398µM*
CCOC(=O)c1c(NC(=O)COC(=O)Cn2cnc3ccccc32)sc(C)c1C,-2.6%,2.7%
Cc1ccc(NC(=O)CCCn2c(=O)c3cccn3c3cccnc32)cc1C,-11.6%,-1.9%
CC(=O)Oc1ccc(C(=O)[C@H]2[C@H]3C(=O)N(c4cccc5ccccc45)C(=O)[C@H]3[C@@H]3C=CC=NN32)cc1,23.0%,-5.5%
CC(=O)N1c2ccc(S(=O)(=O)N3CCCCCC3)cc2CC1C(=O)NC(C)C (stereo not drawn),-6.1%,1.4%
O=C1NC(=S)N/C1=C\c1cccc([N+](=O)[O-])c1,?,-3.1%
COc1cc(CNCCSc2nnnn2C)ccc1OCc1ccc(C)cc1,1.2%,0.5%
Cc1ccc(NC(=O)Cn2nc(-c3ccccc3)nc(Cc3ccccc3)c2=O)cc1,-12.1%,1.3%
Cc1cc(C)cc(NC(=O)C2CC(=O)N(c3ccccc3)C2)c1 (stereo not drawn),1.2%,-2.5%
COc1ccc(Cn2ccc3nc(C)c(C(=O)N4CCN(c5cccc(OC)c5)CC4)cc3c2=O)cc1,?,-7.1%
Cc1c(C(=O)N2CCC(C)CC2)c(S(=O)(=O)N2CCN(c3ccc(Cl)cc3)CC2)c(C)n1C,?,-3.2%
Cc1cc(=O)oc2cc(O)c(O)cc12,?,0.0%
COC(=O)CC[C@@H](C)[C@H]1CC[C@H]2[C@@H]3CC[C@@H]4C[C@H](O)CC[C@]4(C)[C@H]3C[C@H](O)[C@]12C,?,-6.1%
O=c1c(CCc2ccccc2)nc2cnc(N3CCNCC3)nc2n1Cc1ccc(F)cc1,-4.0%,4.7%
Cc1ccc(-c2cc(NC(=O)COc3ccc(Cl)cc3C)on2)cc1,10µM*,-1.3%
SMILES,Cruzain noTriton,Cruzain Triton
O=c1[nH]c(=O)n(CCc2ccc(F)cc2)c(O)c1C=NCc1ccc2c(c1)OCO2,?,12.6µM*
Fc1ccccc1N1CCN(c2ncnc3onc(-c4cccc(Cl)c4)c23)CC1,-8.6%,-3.4%
CCC(C(=O)NC1CCC(C)CC1)n1nc(C)c2sc3ccccc3c2c1=O (stereo not drawn),-4.2%,-1.7%
O=c1c(-c2cccs2)nc2cnc(Oc3ccccc3)nc2n1Cc1cccs1,?,-1.4%
CCOC(=O)C1CCC(CN(Cc2ccc(Cl)cc2)S(=O)(=O)c2cccc(Cl)c2C)CC1 (stereo not drawn),18.6%,0.0%
Clc1ccccc1-c1nnc2sc(-c3ccc4c(c3)OCO4)nn12,?,-3.0%
NC(=O)C[C@@H](N)c1nn[nH]n1,7.7%,8.9%
COc1ccc(-c2nc(NC(=O)c3ccc(OCC(=O)Nc4ccc(F)cc4)c(OC)c3)sc2C)cc1,-10.3%,-0.1%
COc1ccc2[nH]c3c(c2c1)CCN=C3C,12.6µM*,-11.8%
Cc1ccc2nc(C3CCN(C(=O)NCc4ccccc4)CC3)[nH]c2c1,-2.8%,-0.1%
COc1cccc(-c2nc(-c3ccc4c(c3)-c3ccccc3S4(=O)=O)c(-c3ccccc3)[nH]2)c1OC,12.6µM*,-9.7%
CS(=O)(=O)N1CCN(c2ccccc2NC(=O)c2cccc3ccccc23)CC1,6.3%,-2.4%
CCCCSc1nnc2c(n1)[nH]c1ccccc12,25.1µM*,-0.4%
CN(C)c1ccc(NC(=O)CSc2nc3ccccc3c(=O)n2C2CCCCC2)cc1,12.6µM*,-0.6%
CCOP(=O)(OCC)c1nc(-c2ccc(C)cc2)oc1NCc1ccccc1,?,-10.3%
O=C(CSc1nc2c([nH]c3ccccc32)c(=O)n1-c1ccccc1)Nc1ccc(Cl)c(Cl)c1,12.6µM*,-0.9%
COC(=O)c1ccc2c(c1)c(C#Cc1ccccc1)c(-c1ccccc1)n2C,17.8µM*,-3.0%
COc1cc(-c2nc(-c3ccc4c(c3)-c3ccccc3S4(=O)=O)c(-c3ccccc3)[nH]2)cc(OC)c1OC,-2.0%,-0.9%
